Assay [1] can be described thus: qHTS assay to identify small molecule antagonists of the vitamin D receptor (VDR) signaling pathway - cell viability counter screen (AID 743225). Further: nearly all actives have a fitted effect of over 50% in size. In short, it runs like this: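 In this counter screen, VDR-bla HEK 293T cells receive test compound plus 3 nM final calcitriol for 16 h at 37C. Room-temperature steps of 2 h with the beta-lactamase substrate, then 30 min with CellTiter-Glo, precede the luminescence read.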

A short description of assay [2]: qHTS assay to identify small molecule agonists of the NFkB signaling pathway (AID 1159509; active means well fitted curve in the direction sought with a large enough effect in the signal ratio in the repeat runs, not every such curve was filed as active; the % refers to the signal ratio; further: series mostly up to about 61 µM). In short, it runs like this:
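NFkB-bla ME-180 cells with a beta-lactamase reporter under an NF-kB response element were plated overnight, treated with compounds in DMSO for 5 hr at 37 C, then loaded with FRET substrate for 1.5 hr at room temperature.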

Assay [3] can be described thus: qHTS assay to identify small molecule agonists of the NFkB signaling pathway - cell viability counter screen (AID 1159515; calls by dose curve; further: series mostly up to about 61 µM; nearly all actives have a fitted effect of over 55% in size). In short, it runs like this: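 Using the same wells as the NFkB reporter read, ME-180 NFkB-bla cells given compounds for 5 hr were assessed for viability via CellTiter-Glo, with luminescence taken after a 30 min room-temperature incubation.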

A short description of assay [4]: qHTS assay to identify small molecule agonists of the endoplasmic reticulum stress response signaling pathway (AID 1159516; active means well fitted activation curve with a large enough effect in the signal ratio in the repeat runs, not every such curve was filed as active; the % refers to the signal ratio). In short, it runs like this:
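An ESRE-bla HeLa cell assay: compounds were pin-transferred from DMSO onto overnight-plated cells and left 5 hr at 37 C. Substrate was then loaded for 2 hr at room temperature before reading fluorescence at 460 nm and 530 nm.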

Assay [5] is described as follows: qHTS assay to identify small molecule agonists of the endoplasmic reticulum stress response signaling pathway - cell viability counter screen (AID 1159517; calls by dose curve; further: nearly all actives have a fitted effect of over 50% in size; further: potency means the concentration at half of the fitted maximal effect). In short, it runs like this:
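Luminescence readout: CellTiter-Glo, 30 min RT, same wells as the ESRE-bla reporter read. HeLa ESRE-bla, 1,500 cells/well, o/n 37 C; cpd 5 hr 37 C/5% CO2.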

Assay [6] can be described thus: qHTS assay to identify small molecule antagonists of the retinoid-related orphan receptor gamma (ROR-gamma) signaling pathway - cell viability counter screen (AID 1159520). Further: nearly all actives have a fitted effect of over 50% in size. In short, it runs like this:
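Tet-on ROR gamma CHO cells (1,000/well) were plated 4 hr, given compounds in DMSO for 2 hr at 37 C, then induced with 1 uM final doxycycline for 16 hr. Viability was read as ATP by CellTiter-Glo luminescence after 30 min.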

In assay [7] the target is Nuclear receptor ROR-gamma (Homo sapiens) (UniProt P51449). The experiment in a line: qHTS assay to identify small molecule antagonists of the retinoid-related orphan receptor gamma (ROR-gamma) signaling pathway (AID 1159521; further: nearly all actives have a fitted effect of over 50% in size; further: potency means the concentration at half of the fitted maximal effect). In short, it runs like this:
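Screening format: cell-based luciferase reporter in CHO cells with doxycycline-inducible RORγ. Compound pre-exposure lasts 2 h, doxycycline is 1 uM final, induction runs 16 h at 37 C, and ONE-Glo luminescence is read.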

Assay [8] is described as follows: qHTS assay to identify small molecule agonists of the AP-1 signaling pathway - cell viability counter screen (AID 1159525; calls by dose curve; further: nearly all actives have a fitted effect of over 55% in size). In short, it runs like this: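 ME-180 AP-1-bla, 2500 cells/well, Opti-MEM + 0.5% dialyzed FBS; overnight 37 °C; cpd 15-pt titration, 5 h 37 °C; CellTiter-Glo 30 min RT; luminescence read; normalised to TOAB and DMSO controls.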
The nature of assay [9]: qHTS assay to identify small molecule agonists of the AP-1 signaling pathway (AID 1159526; calls by dose curve).
A short description of assay [10]: qHTS assay to identify small molecule agonists of the RXR signaling pathway - cell viability counter screen (AID 1159529). In short, it runs like this: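 Viability read-out for the RXR-alpha agonist qHTS: luminescent CellTiter-Glo signal after 30 min at RT. HEK 293T bla reporter cells, 2% charcoal-stripped FBS, 16 hr compound incubation; tetraoctyl ammonium bromide as cytotoxic control.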

The nature of assay [11]: qHTS assay to identify small molecule antagonists of the retinoid acid receptor (RAR) signaling pathway - cell viability counter screen (AID 1159551). Further: nearly all actives have a fitted effect of over 35% in size. In short, it runs like this: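 Retinol-stimulated (1 uM final) C3RL4 cells, compound 6 h, 37 C; readout CellTiter-Glo luminescence (ATP) after 30 min RT incubation.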
Assay [12] in a line: qHTS assay to identify small molecule antagonists of the retinoic acid receptor (RAR) signaling pathway (AID 1159552; further: nearly all actives have a fitted effect of over 50% in size). In short, it runs like this:
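Using a RARE-driven luciferase construct in C3RL4 cells, retinol at 1 uM final provided the agonist stimulus while compounds were co-applied. After 6 hours at 37 C, luminescence was recorded to flag inhibitors of retinol signaling.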

The nature of assay [13]: qHTS assay to identify small molecule agonists of the retinoic acid receptor (RAR) signaling pathway (AID 1159553). Further: potency means the concentration at half of the fitted maximal effect. In short, it runs like this:
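Reporter readout comes from luciferase under RARE control in C3RL4 cells; compound exposure lasts 6 hr at 37 C in 5% CO2, and luminescence is recorded following a 30 min room-temperature incubation with reagent.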

Assay [14] is described as follows: qHTS assay to identify small molecule antagonists of the estrogen related receptor (ERR) signaling pathway from Tox21 library - cell viability counter screen (AID 1224834). Further: nearly all actives have a fitted effect of over 30% in size. Further: potency means the concentration at half of the fitted maximal effect. In short, it runs like this: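 After 17.5 h of compound exposure at 37 C, ERR cells are incubated with CellTiter-Fluor for 30 min and fluorescence intensity serves as the viability measure.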

Records with an inconclusive call do not appear. A number with no mark means an inactive call. Calls of active or inactive are those of the source. Unless noted, the call rests on the fitted dose curve; in most records, active means well fitted curve in the direction sought with a large enough effect in the repeat runs; inconclusive means weak or mixed curves; inactive means no such curve, though single readings can be large; an effect the other way counts as inactive or inconclusive.

For `CC1(C)CON(Cc2ccccc2Cl)C1=O`, the molecule was classed as inactive in assay [1], in assay [2], in [3], in [4] and in [9]. Besides, the Potency entry in assay [5], in assay [6], in assay [7], in assay [8], in assay [10] and in assay [11] was “inactive” throughout. Moreover, the Potency entry in assay [12] and in [14] was “inactive” each time. Moreover, the Potency in assay [13] is 68.6 µM (active).

With `O=C(Nc1ccccc1)N(Cc1ccc(Cl)cc1)C1CCCC1`, the result in assay [2], in [3], in assay [4] and in [9] was inactive. Besides, the Potency entry in assay [5], in assay [6], in assay [8], in assay [10], in assay [11] and in assay [13] was “inactive” throughout. Further, the Potency was 61.1 µM (active) in assay [7] and 48.6 µM (active) in assay [14].

As to `CCOP(=O)(OCC)OP(=O)(OCC)OCC`, the call in assay [1], in assay [2], in [3], in [4] and in assay [9] was inactive. The Potency entry in [5], in assay [6], in assay [7], in assay [8], in assay [10] and in [11] was “inactive” in each case. Also, the Potency result in assay [14] was “inactive”.

`O=C(Nc1ccccc1)c1ccccc1I`: the call in assay [1], in [2], in assay [3], in [4] and in [9] was inactive. Besides, the Potency result in assay [5], in assay [6], in assay [7], in [8], in assay [10] and in [11] was “inactive” in each case. Also, the Potency entry in assay [12] and in [14] was “inactive” each time.

Turning to `O=[N+]([O-])c1cccc2c([N+](=O)[O-])cccc12`, the call in [1], in assay [2], in assay [3], in [4] and in assay [9] was inactive. Moreover, the Potency entry in assay [5], in assay [6], in assay [7], in assay [8], in assay [10] and in assay [11] was “inactive” throughout. In addition, in assay [13], the Potency result is “inactive”. In addition, the Potency in assay [14] is 61.4 µM (active).

With `O=[N+]([O-])c1ccc(CBr)cc1`, the result in [1], in [2], in assay [3], in assay [4] and in assay [9] was inactive. Also, the Potency in assay [5] was 27.2 µM (active). Further, the Potency entry in [6], in assay [7], in assay [8], in assay [10], in assay [11] and in assay [12] was “inactive” throughout. The Potency result in assay [13] and in assay [14] was “inactive” in each case.

For `O=NN1CCCCC1`, the outcome in assay [2], in assay [3], in assay [4] and in assay [9] was inactive. The Potency entry in assay [5], in assay [6], in [7], in assay [8], in assay [10] and in [11] was “inactive” in each case. In addition, in [14], the Potency result was “inactive”.

Consider `CCOP(=S)(OCC)Oc1cc(-c2ccccc2)on1`, for which the molecule was called inactive in assay [1], in [2], in assay [3], in assay [4] and in assay [9]. The Potency entry in [5], in [6], in [7], in assay [8], in [10] and in [11] was “inactive” throughout. Moreover, the Potency result in assay [12] and in assay [14] was “inactive” throughout.

In the case of `CCOc1nc(C(Cl)(Cl)Cl)ns1`, the molecule was classed as inactive in [2], in [3], in assay [4] and in assay [9]. The Potency entry in assay [5], in assay [6], in [7], in [8], in assay [10] and in [11] was “inactive” each time. In addition, the Potency result in [12], in assay [13] and in assay [14] was “inactive” in each case.

Take `CC(=O)CC(c1ccc(Cl)cc1)c1c(O)c2ccccc2oc1=O` (stereo unspecified): the outcome in assay [1], in assay [2], in assay [3], in assay [4] and in [9] was inactive. The Potency result in assay [5], in [6], in assay [7], in assay [8], in assay [10] and in assay [11] was “inactive” throughout. Besides, the Potency result in assay [12], in assay [13] and in assay [14] was “inactive” each time.

For the molecule `CCS(=O)(=O)C(C)(C)S(=O)(=O)CC`, the call in assay [2], in assay [3], in assay [4] and in assay [9] was inactive. Besides, the Potency entry in assay [5], in [6], in assay [7], in [8], in assay [10] and in [11] was “inactive” each time. Also, the Potency result in [14] is “inactive”.

Take `CCCCN(CCCCO)N=O`: the result in assay [1], in [2], in assay [3], in [4] and in assay [9] was inactive. Further, the Potency result in assay [5], in assay [6], in assay [7], in [8], in assay [10] and in assay [11] was “inactive” in each case. In addition, the Potency result in [12], in assay [13] and in assay [14] was “inactive” in each case.

`O=[N+]([O-])c1cc(Cl)c(Cl)c(Cl)c1`: the result in [1], in assay [2], in [3], in assay [4] and in assay [9] was inactive. The Potency entry in assay [5], in [6], in [7], in assay [8], in [10] and in assay [11] was “inactive” each time. In addition, the Potency result in assay [14] was “inactive”.

For `N#CCNCC#N`, the result in assay [1], in assay [2], in [3], in [4] and in assay [9] was inactive. In addition, the Potency result in [5], in assay [6], in [7], in assay [8], in assay [10] and in assay [11] was “inactive” throughout. The Potency entry in assay [14] is “inactive”.

For `[As]#[In]`, the result in assay [1], in assay [2], in assay [3], in [4] and in assay [9] was inactive. The Potency entry in [5], in assay [6], in assay [7], in assay [8], in assay [10] and in assay [11] was “inactive” throughout. The Potency result in assay [12] and in assay [14] was “inactive” each time.

For `CCN(Cc1ccc(Cl)nc1)/C(=C/[N+](=O)[O-])NC`, the call in [2], in [3], in assay [4] and in assay [9] was inactive. Moreover, the Potency result in [5], in assay [6], in assay [7], in assay [8], in [10] and in assay [11] was “inactive” each time. For the same molecule, in assay [14], the Potency entry was “inactive”.

For `CCOP(=S)(OCC)SCSc1ccc(Cl)cc1`, the outcome in [1], in assay [2], in assay [3], in [4] and in assay [9] was inactive. Moreover, the Potency entry in assay [5], in [6], in assay [7], in assay [8], in assay [10] and in assay [11] was “inactive” each time. In addition, the Potency entry in assay [12], in assay [13] and in assay [14] was “inactive” each time.

For the molecule `O=[N+]([O-])c1cccc2cccnc12`, the molecule was called inactive in assay [1], in assay [2], in assay [3], in assay [4] and in assay [9]. The Potency entry in assay [5], in assay [6], in [7], in assay [8], in assay [10] and in [11] was “inactive” in each case. Also, the Potency result in assay [12], in [13] and in [14] was “inactive” each time.

Regarding `O=CNC(N1CCN(C(NC=O)C(Cl)(Cl)Cl)CC1)C(Cl)(Cl)Cl` (stereo unspecified), the call in assay [1], in assay [2], in assay [3], in assay [4] and in [9] was inactive. Besides, the Potency entry in assay [5], in [6], in assay [7], in [8], in [10] and in assay [11] was “inactive” each time. Besides, in [14], the Potency entry is “inactive”.

For `O=[N+]([O-])c1ccc2c3c(cccc13)CC2`, the molecule was called inactive in assay [1], in assay [2], in [3], in assay [4] and in [9]. Further, the Potency result in [5], in [6], in assay [7], in [8], in assay [10] and in assay [11] was “inactive” each time. Further, the Potency result in assay [12], in assay [13] and in assay [14] was “inactive” each time.
